# High-throughput results deposited in PubChem BioAssay by National Center for Advancing Translational Sciences (NCATS).
# PKM2 inh: qHTS Assay for Inhibitors of Human Muscle isoform 2 Pyruvate Kinase. Pyruvate kinase PKM (Homo sapiens), P14618. purified PKM2, ATP generation, Kinase-Glo luminescence. Potency, µM (series often up to 57.5 µM), for inactives: top-dose activity change, negative = inhibition, actives largely listed as inhibitors. 0.058% of 260,000 active. AID 1634, 2009; further: potency means the concentration at half of the fitted maximal effect; nearly all actives have a fitted effect of over 60% in size
# Target sequence (P14618 whole entry, looked up, canonical isoform): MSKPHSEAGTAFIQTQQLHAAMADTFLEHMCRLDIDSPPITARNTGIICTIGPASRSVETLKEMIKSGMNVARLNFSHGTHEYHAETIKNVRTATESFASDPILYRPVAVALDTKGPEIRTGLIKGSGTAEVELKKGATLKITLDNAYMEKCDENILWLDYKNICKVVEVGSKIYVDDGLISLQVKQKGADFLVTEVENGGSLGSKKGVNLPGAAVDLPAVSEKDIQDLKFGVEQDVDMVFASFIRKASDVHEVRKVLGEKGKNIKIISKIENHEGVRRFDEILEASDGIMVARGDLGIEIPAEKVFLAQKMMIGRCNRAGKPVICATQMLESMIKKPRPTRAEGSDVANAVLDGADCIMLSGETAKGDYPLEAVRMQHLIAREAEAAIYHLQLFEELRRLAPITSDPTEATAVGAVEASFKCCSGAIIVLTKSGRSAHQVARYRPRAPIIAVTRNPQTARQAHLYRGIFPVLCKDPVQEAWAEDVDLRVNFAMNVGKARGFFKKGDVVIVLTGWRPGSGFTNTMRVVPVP
#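 Enzyme run at intermediate activity with final 0.1 mM ADP, 0.5 mM PEP (50 mM imidazole pH7.2, 50 mM KCl, 7 mM MgCl2), incubated 1 h at r.t. ATP formed read by Kinase-Glo luminescence, normalized to no-enzyme (full inhibition) and uninhibited wells.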
# PKM2 inh CRC: Confirmation Concentration-Response Assay for Inhibitors of Human Muscle isoform 2 Pyruvate Kinase | shares compounds with PKM2 inh | purified hPK-M2, Kinase-Glo ATP luminescence, 1 h | Potency, µM (highest dose often 57.5 µM), inactives show top-dose activity change, negative = inhibition, actives largely listed as inhibitors | 50% of 55 active
# FLuc counter: Secondary assay for Inhibitors of Human Pyruvate Kinase M2 isoform: FLuc Counterscreen | shares compounds with PKM2 inh | Kinase-Glo firefly luciferase, luminescence, 8 min | Potency, µM (series often up to 57.5 µM), without a hit: at the top dose activity, negative = inhibition, usual class: inhibitors | 30% of 55 active | AID 2265, 2010
# PKM2 LDH couple: Secondary assay for Inhibitors of Human Pyruvate Kinase M2 isoform; shares compounds with PKM2 inh; purified hPK-M2, LDH-coupled NADH fluorescence kinetic; Potency, µM (top dose mostly 57.5 µM), inactives show at the top dose activity change, negative = inhibition, most hits filed as inhibitors; 55 tested, under 10 active; AID 2267, 2010
# Active calls of the source: *; ? = inconclusive; nt = no result shown. Shown is part of a subset that was picked to be rich in hits. The call rests on the fitted dose curve; in most records, active means well fitted curve in the direction sought with a large enough effect; inconclusive means small, poorly fitted or top-dose-only effect, or another doubt; inactive means no such curve, though single readings can be large; an effect the other way counts as inactive or inconclusive.
SMILES,PKM2 inh,PKM2 inh CRC,FLuc counter,PKM2 LDH couple
COc1ccc(-c2cn3ccccc3n2)cc1OC,8.9µM*,?,?,?
CCOc1ccc(C(=O)O/N=C(\N)c2ccccn2)cc1,7.9µM*,5.8µM*,6.5µM*,-10%
O=C(N/N=C/c1ccc(N2CCCCC2)o1)c1ccccc1[N+](=O)[O-],30%,nt,nt,nt
Cc1ccc(O)c(CNc2ccc(S(=O)(=O)Nc3nccs3)cc2)c1,44%,nt,nt,nt
Cc1ccc(-c2nc3ccccn3c2Nc2ccccc2C)o1,nt,10%,2%,4.6µM*
COC(=O)[C@@]1(Cc2ccc(OC)cc2)[C@H]2c3cc(C(=O)N4CCCC4)n(CCc4ccc(O)c(O)c4)c3C[C@H]2CN1C(=O)c1ccccc1,54%,nt,nt,nt
Cc1cc(C)n2nc(CNS(=O)(=O)c3ccc(F)c(C)c3)nc2n1,61%,nt,nt,nt
O=C(CSc1ccc(-c2cccnc2)nn1)Nc1ccc(F)c(F)c1,36%,nt,nt,nt
Cc1cc(OCC(=O)NC(Cc2ccc(Cl)cc2)C(=O)O)c2c(C)c(C)c(=O)oc2c1 (stereo unspecified),43%,nt,nt,nt
Cc1ccc(Nc2c(-c3ccc(C)o3)nc3cnccn23)cc1,64%,nt,nt,nt
O=C(COc1ccc(Cl)cc1Cl)Nc1ccccn1,14µM*,nt,nt,nt
COc1cccc(CNC(=O)C2CCN(S(=O)(=O)c3ccc(Br)s3)CC2)c1,38%,nt,nt,nt
Cc1ccc(NS(=O)(=O)c2cc3[nH]c(=O)c(=O)[nH]c3cc2C)c(C)c1,51%,nt,nt,nt
